Source: the supplement of paper PMC11732987, “Enantioselective OTUD7B fragment discovery through chemoproteomics screening and high-throughput optimisation” (Communications Chemistry, 2025)
Unmarked numbers belong to inactive results.

What was measured:
Experiment in all cases: log2 ratio of Biotin-Ahx-Ub-VS probe labelling (fragment/DMSO); higher = less target engagement (more negative = stronger competition), active = hit call of the paper (q ≤ 0.05, log2 ratio ≤ -1)
Settings in all cases: compound concentration: 200 uM; treatment time: 3 h
OTUD6B = biological target: T1, OTUD6B (UniProt Q8N6M0)
T1 sequence (whole entry): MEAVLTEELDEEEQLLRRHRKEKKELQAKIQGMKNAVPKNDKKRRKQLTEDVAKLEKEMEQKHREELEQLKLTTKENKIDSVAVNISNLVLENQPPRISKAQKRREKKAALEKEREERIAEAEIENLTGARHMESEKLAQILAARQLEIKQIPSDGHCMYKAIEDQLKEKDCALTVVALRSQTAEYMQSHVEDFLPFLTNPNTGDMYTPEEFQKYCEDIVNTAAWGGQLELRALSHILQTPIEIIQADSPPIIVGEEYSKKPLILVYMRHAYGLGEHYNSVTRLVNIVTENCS
Summary of the method: (§1)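 HEK293T lysate (495 µg per sample, in Tris/CHAPS/IGEPAL buffer with protease inhibitors) was exposed in triplicate for 3 h to fragment at 200 µM or to vehicle, then to Biotin-Ahx-Ub-VS at 0.5 µM final for 1 h. Labelled DUBs were enriched on NeutrAvidin, digested with LysC and trypsin, and analysed by diaPASEF LC-MS/MS. Spectronaut label-free quantities were normalised to the global median, and values are average log2 ratios of fragment over vehicle from an unpaired t-test. Only proteins with ≥2 unique peptides were used.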

OTUD7B = biological target: T2, OTUD7B (UniProt Q6GQQ9)
T2 sequence (whole entry): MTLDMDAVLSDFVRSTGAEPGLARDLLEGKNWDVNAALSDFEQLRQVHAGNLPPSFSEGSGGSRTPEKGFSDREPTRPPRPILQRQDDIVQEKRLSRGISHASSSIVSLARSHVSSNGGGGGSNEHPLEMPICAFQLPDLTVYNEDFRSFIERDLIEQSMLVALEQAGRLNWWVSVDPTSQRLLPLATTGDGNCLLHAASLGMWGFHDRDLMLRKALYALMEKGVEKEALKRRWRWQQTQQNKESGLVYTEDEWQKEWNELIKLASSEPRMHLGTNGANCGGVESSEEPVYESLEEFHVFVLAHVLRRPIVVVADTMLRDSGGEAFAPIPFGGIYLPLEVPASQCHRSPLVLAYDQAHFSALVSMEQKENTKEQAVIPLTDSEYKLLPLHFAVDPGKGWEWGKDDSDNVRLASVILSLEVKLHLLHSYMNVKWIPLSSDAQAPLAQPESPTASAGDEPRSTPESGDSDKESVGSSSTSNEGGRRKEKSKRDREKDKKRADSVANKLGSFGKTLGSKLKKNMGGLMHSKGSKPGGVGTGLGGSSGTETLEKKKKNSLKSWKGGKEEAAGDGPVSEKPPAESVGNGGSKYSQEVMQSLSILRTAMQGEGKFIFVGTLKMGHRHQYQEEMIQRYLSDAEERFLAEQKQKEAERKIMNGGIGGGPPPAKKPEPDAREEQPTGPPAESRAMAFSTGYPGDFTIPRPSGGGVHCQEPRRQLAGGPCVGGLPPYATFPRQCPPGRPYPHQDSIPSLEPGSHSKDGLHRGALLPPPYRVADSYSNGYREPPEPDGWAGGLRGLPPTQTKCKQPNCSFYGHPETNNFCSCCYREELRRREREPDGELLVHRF
Summary of the method: as §1

PRPF8 = PRPF8 (UniProt Q6P2Q9)
Summary of the method: as §1

PSMD7 = biological target: T3, PSMD7 (UniProt P51665)
T3 sequence (whole entry): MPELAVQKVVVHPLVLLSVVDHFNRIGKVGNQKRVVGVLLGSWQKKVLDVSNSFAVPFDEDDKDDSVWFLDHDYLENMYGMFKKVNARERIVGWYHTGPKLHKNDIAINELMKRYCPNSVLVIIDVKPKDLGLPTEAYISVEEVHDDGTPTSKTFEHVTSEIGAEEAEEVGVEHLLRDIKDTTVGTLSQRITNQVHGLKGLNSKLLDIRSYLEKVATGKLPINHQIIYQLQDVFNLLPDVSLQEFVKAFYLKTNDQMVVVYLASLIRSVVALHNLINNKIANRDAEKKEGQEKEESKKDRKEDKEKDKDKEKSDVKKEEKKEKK
Summary of the method: as §1

UCHL1 = UCHL1 (UniProt P09936)
Summary of the method: as §1

UCHL3 = biological target: T4, UCHL3 (UniProt P15374)
T4 sequence (whole entry): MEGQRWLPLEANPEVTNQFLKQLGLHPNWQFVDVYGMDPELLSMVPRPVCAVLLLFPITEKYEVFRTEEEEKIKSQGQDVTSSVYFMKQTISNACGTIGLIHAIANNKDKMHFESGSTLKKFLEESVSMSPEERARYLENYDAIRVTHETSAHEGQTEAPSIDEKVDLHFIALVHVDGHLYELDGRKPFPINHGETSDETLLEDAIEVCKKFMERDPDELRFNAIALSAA
Summary of the method: as §1

UCHL5 = biological target: T5, UCHL5 (UniProt Q9Y5K5)
T5 sequence (whole entry): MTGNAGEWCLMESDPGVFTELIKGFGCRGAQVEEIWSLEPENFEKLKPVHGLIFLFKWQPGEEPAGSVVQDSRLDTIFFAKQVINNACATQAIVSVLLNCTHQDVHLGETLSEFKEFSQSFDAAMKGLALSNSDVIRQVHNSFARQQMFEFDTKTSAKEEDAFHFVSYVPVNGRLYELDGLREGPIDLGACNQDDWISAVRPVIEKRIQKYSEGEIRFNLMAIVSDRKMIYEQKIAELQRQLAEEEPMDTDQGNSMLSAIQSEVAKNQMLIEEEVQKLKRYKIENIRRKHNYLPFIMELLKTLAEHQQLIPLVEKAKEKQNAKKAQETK
Summary of the method: as §1

USP10 = USP10 (UniProt Q14694)
Summary of the method: as §1

USP15 = biological target: T6, USP15 (UniProt Q9Y4E8)
T6 sequence (whole entry): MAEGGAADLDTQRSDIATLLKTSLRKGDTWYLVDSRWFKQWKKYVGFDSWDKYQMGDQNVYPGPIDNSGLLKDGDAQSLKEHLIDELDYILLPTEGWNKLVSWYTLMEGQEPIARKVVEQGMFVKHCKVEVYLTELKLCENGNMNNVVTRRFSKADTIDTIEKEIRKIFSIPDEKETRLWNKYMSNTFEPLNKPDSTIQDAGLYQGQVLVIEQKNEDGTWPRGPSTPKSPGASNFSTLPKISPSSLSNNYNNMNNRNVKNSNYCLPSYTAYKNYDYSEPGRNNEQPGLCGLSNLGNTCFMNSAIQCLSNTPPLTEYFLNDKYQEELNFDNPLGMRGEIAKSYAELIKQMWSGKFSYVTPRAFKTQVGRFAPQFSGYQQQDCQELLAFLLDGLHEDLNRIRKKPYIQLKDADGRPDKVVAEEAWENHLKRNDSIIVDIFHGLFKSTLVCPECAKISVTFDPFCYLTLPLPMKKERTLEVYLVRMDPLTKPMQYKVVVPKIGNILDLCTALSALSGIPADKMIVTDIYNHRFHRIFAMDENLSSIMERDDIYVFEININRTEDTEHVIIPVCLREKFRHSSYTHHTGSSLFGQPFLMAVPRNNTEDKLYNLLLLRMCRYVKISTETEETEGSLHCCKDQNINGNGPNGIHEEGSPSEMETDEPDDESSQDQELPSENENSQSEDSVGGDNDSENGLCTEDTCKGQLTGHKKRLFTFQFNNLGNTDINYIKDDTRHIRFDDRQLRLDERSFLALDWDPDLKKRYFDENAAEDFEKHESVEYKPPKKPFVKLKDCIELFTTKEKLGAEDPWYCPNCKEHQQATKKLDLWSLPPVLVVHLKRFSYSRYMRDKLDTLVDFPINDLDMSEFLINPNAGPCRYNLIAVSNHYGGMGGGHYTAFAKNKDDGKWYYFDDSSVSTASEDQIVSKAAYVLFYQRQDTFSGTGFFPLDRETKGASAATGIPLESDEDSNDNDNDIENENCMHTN
Summary of the method: as §1

USP16 = USP16 (UniProt Q9Y5T5)
Summary of the method: as §1

Chain of USP16 (Q9Y5T5 whole entry, looked up): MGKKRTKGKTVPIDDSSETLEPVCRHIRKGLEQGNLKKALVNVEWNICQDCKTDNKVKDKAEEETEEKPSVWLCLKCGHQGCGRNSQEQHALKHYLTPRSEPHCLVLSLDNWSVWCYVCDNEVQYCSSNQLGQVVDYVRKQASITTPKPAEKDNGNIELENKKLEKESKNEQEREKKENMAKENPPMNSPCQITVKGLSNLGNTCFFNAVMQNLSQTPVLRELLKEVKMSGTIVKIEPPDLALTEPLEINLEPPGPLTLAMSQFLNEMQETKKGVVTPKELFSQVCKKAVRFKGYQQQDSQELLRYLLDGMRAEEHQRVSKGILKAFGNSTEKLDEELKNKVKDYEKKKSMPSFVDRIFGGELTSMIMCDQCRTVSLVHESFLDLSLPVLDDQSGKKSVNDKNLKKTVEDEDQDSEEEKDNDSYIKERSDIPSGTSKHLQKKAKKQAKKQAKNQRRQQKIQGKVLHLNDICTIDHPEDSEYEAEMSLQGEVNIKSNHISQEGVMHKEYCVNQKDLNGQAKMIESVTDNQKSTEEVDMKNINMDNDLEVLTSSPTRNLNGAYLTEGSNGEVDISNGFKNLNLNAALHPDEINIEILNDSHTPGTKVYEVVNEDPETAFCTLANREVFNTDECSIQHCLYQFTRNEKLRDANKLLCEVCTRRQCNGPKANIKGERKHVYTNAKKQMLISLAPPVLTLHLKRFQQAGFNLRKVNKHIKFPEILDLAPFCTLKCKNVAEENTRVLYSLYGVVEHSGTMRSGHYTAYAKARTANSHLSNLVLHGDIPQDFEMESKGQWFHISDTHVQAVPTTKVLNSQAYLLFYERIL
Chain of UCHL1 (P09936 whole entry, looked up): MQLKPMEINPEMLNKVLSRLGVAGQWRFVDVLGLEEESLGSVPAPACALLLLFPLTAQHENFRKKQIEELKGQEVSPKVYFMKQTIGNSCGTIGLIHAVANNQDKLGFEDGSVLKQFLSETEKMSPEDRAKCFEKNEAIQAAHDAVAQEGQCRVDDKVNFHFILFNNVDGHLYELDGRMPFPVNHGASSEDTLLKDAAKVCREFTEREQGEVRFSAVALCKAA
Chain of USP10 (Q14694 whole entry): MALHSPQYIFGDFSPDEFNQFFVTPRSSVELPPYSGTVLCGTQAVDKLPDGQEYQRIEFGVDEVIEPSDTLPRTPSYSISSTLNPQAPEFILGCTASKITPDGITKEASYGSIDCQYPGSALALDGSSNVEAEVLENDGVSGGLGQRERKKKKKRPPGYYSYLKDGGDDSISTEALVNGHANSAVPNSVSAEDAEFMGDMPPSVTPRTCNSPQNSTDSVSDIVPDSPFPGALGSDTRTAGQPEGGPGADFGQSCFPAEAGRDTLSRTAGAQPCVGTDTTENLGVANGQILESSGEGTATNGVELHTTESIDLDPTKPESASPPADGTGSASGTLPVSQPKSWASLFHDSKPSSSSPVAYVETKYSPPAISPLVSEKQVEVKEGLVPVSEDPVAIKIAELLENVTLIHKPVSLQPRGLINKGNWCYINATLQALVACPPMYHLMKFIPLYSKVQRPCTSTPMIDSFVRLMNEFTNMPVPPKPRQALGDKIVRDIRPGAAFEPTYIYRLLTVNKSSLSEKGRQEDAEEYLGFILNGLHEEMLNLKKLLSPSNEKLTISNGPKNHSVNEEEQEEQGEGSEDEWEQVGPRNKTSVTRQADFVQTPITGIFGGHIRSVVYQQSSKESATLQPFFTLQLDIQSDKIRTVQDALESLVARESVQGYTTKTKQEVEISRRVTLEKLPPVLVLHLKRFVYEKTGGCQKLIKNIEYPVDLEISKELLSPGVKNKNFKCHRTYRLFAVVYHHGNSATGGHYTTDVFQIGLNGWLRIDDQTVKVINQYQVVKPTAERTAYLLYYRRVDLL

O=C(CN1CCN(C(=O)CCl)CC1)Nc1cccc(F)c1
log2 ratio of Biotin-Ahx-Ub-VS probe labelling (OTUD6B): -0.321 | log2 ratio of Biotin-Ahx-Ub-VS probe labelling (OTUD7B): -0.452 | log2 ratio of Biotin-Ahx-Ub-VS probe labelling (PRPF8): -0.19 | log2 ratio of Biotin-Ahx-Ub-VS probe labelling (PSMD7): -0.137 | log2 ratio of Biotin-Ahx-Ub-VS probe labelling (UCHL1): -1.08 (active) | log2 ratio of Biotin-Ahx-Ub-VS probe labelling (UCHL3): -0.122 | log2 ratio of Biotin-Ahx-Ub-VS probe labelling (UCHL5): -0.336 | log2 ratio of Biotin-Ahx-Ub-VS probe labelling (USP10): 0.0386 | log2 ratio of Biotin-Ahx-Ub-VS probe labelling (USP15): -0.225 | log2 ratio of Biotin-Ahx-Ub-VS probe labelling (USP16): -0.245
